Experimental data as given in the supplement of paper PMC3334620.
In all, about 33,000 sequences were measured (“E-score (-0.5 to 0.5)”: median about -0.04, highest 2% from about 0.36 on). Many of the other results were omitted from the sample, so the highest values are more common in it than they were.

Biological target: T1, Hmlalpha2 (UniProt P0CY09)
T1 sequence: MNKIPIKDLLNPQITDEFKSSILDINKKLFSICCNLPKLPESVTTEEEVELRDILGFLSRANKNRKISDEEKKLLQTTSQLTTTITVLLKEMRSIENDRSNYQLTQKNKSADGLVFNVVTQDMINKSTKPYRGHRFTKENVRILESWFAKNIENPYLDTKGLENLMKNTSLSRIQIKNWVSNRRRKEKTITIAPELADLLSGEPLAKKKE
Assay: PBM E-score (8-mer binding enrichment) (E-score (-0.5 to 0.5)); higher = stronger / more preferred TF binding
Settings: protein concentration: 200 nM; construct: GST-full length
Experimental: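 Universal 'all 10-mer' protein binding microarrays (Agilent AMADID 015681) probed with GST-tagged S. cerevisiae TFs (full-length or DBD) made by in vitro transcription/translation (PURExpress), about 100-200 nM. Bound TF was detected with fluorescent anti-GST. Each ungapped 8-mer (which stands for itself and its reverse complement) is scored by the PBM enrichment score (E-score), a modified Wilcoxon-Mann-Whitney statistic from -0.5 to +0.5, computed with the Universal PBM Analysis Suite. Scale: above 0.35 generally sequence-specific binding.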

| Sequence | PBM E-score |
| --- | --- |
| CGTTTACA | 0.452 |
| ACAACACT | 0.248 |
| AGACACGG | 0.228 |
| GCGAAACC | 0.104 |
| AAAGCGAC | 0.0782 |
| ATGTGTGA | 0.202 |
| ATGTCGGA | 0.0661 |
| GTACTACA | 0.369 |
| GTTTAAAA | 0.215 |
| AAATAACA | 0.316 |
| CACGTGTA | 0.444 |
| CTTACAGA | 0.0289 |
| CACACACA | 0.228 |
| ATGTTAAG | 0.445 |
| GATAAGAC | -0.0897 |
| GGCGGTGA | -0.163 |
| ATCGCGTG | 0.192 |
| ACCGGTCT | -0.25 |
| CGCATTAC | 0.214 |
| CTGTAACA | 0.223 |
| ATGGGACG | -0.19 |
| CTGTTTAA | 0.11 |
| CCGTAATC | -0.00299 |
| ACATGTGG | 0.312 |
| ATGTTATA | 0.418 |

| Sequence | PBM E-score |
| --- | --- |
| ACACGTTC | 0.303 |
| GTATTAAA | 0.307 |
| GTACGAAC | 0.152 |
| AATTACGG | -0.0144 |
| ATAGTTCG | 0.0279 |
| CTTATGTA | 0.409 |
| AGCTTGTG | 0.11 |
| CGCGTTAA | 0.427 |
| GCTGTATA | 0.153 |
| ACCTAACT | 0.00114 |
| AGGAAGAT | -0.192 |
| TCAAGCCA | -0.0161 |
| TCTTTGCA | 0.0746 |
| TACATGTA | 0.479 |
| CGTTTAAG | -0.102 |
| TAAATACA | 0.434 |
| ATGAGGTA | 0.136 |
| GTCGTGTA | 0.464 |
| ATCATGAA | -0.0623 |
| GAGTTAGA | -0.0875 |
| CCCTTAGA | -0.353 |
| AACTCTAA | 0.0318 |
| ATTACGTG | 0.452 |
| CCAGGACG | 0.0263 |
| TCTGCGCA | -0.00074 |

| Sequence | PBM E-score |
| --- | --- |
| ATTCTTAA | 0.148 |
| ATACGGCA | 0.103 |
| ACATTACG | 0.336 |
| GGTGTTAC | 0.223 |
| CAGTCCCG | -0.196 |
| TGGATCCA | -0.063 |
| AATGGAGT | -0.0239 |
| GTTACGCA | 0.277 |
| TGTTACAA | 0.31 |
| AAATCCGC | -0.125 |
| ACATGTCT | 0.305 |
| GGGCGAAC | -0.178 |
| AAACTGGG | -0.278 |
| ATTTCTAC | 0.234 |
| CTTGTACA | 0.403 |
| GATTGTAA | 0.247 |
| ATCATGTA | 0.472 |
| CTGTACAC | 0.291 |
| ACTTGTAA | 0.381 |
| ACACGATC | 0.426 |
| TCAACAGA | 0.149 |
| ATGAGGAG | -0.187 |
| ACAGTCTG | -0.159 |
| GCATAAGC | 0.119 |
| CAATGTTA | 0.284 |

| Sequence | PBM E-score |
| --- | --- |
| GGACCTTA | -0.238 |
| ATACATCC | 0.308 |
| ACATGGCG | 0.324 |
| CTGATTAC | 0.369 |
| CATACGCG | 0.177 |
| CTGCCATC | -0.239 |
| CGGATATC | -0.0199 |
| ACACGTAA | 0.396 |
| ATGTGTAA | 0.452 |
| AGGTGTTG | -0.053 |
| ATGTTATC | 0.401 |
| GAAACATA | 0.192 |
| AGTTTCGG | -0.031 |
| CGTTACAG | -0.0046 |
| ACTGCTCA | 0.0532 |
| CCACAACA | 0.0233 |
| AAACACGT | 0.361 |
| TCACACCA | -0.0124 |
| GTGCGTAA | 0.406 |
| ACTTTAGA | -0.0293 |
| CATTAACA | 0.409 |
| AGGTGTAG | 0.0925 |
| GCGTGTTA | 0.46 |
| AGCAAGTC | -0.0673 |
| ACATGCGG | 0.289 |

| Sequence | PBM E-score |
| --- | --- |
| ACCGCTGG | -0.228 |
| GAAATAGC | -0.0263 |
| TAAACACA | 0.379 |
| ACACACGG | 0.277 |
| CGATCCGA | -0.256 |
| ATTTGCGA | 0.0385 |
| CAATACAC | 0.431 |
| ATCTCGGA | -0.115 |
| AGCAGGCG | 0.046 |
| AAACGTAT | 0.278 |
| ACGTAAAG | 0.372 |
| AATGTAAC | 0.296 |
| ACATGGAG | 0.262 |
| GCTGTCCA | -0.0572 |
| ATTACACC | 0.382 |
| GATGTCAA | 0.194 |
| CTTACACC | 0.0787 |
| GAAACCAA | 0.00698 |
| GTGTAAAA | 0.467 |
| GATTACTA | 0.213 |
| AGCACGAA | 0.167 |
| ACTATGTG | 0.108 |
| CTGTGTGA | 0.247 |
| ACCATTGA | 0.0496 |
| AAAACGTT | 0.0264 |

| Sequence | PBM E-score |
| --- | --- |
| CCTTCAAC | 0.058 |
| GCGGTGCA | -0.281 |
| AGTTTACG | 0.278 |
| AACAACAA | 0.306 |
| TACAGGTA | 0.135 |
| ACTGCTCG | -0.0631 |
| ACCCTTAA | -0.0263 |
| AACCTAGA | -0.109 |
| ATTTTTAA | 0.237 |
| GCGCGGTA | 0.0518 |
| CATTACTA | 0.225 |
| AGTTAACA | 0.392 |
| GTATGTCA | 0.352 |
| ATGCTAAT | 0.167 |
| ATTACGGG | -0.0184 |
| AACACGCT | 0.387 |
| AGCATAGG | -0.178 |
| GTCCCTTA | -0.127 |
| CCGGGAAG | -0.179 |
| GTTACAGA | 0.0217 |
| CCCCGTCC | -0.382 |
| GTATGTAA | 0.477 |
| CTTACAAG | 0.312 |
| GACATGGC | 0.224 |
| TGTAGGAA | 0.226 |

| Sequence | PBM E-score |
| --- | --- |
| GTAACACA | 0.324 |
| ATGCTAAG | 0.027 |
| GATGTTAA | 0.383 |
| TAATGTCA | 0.155 |
| CTCCCATC | -0.242 |
| AGCCTAAG | -0.223 |
| CCCTAGAG | -0.232 |
| ACACGGTG | 0.392 |
| CATGTCAC | 0.245 |
| AATTTACA | 0.431 |
| CTACACTC | 0.145 |
| AATACGCG | 0.399 |
| ATGGTATA | 0.178 |
| AATATTAG | 0.0923 |
| ACAACAAA | 0.284 |
| ACTCGGGG | -0.134 |
| CATACATC | 0.253 |
| CACTGTTA | 0.0828 |
| CCATGTCG | 0.336 |
| TATATACA | 0.389 |
| AACATAAC | 0.403 |
| GTACGTAA | 0.34 |
| AGGTAAGA | -0.0177 |
